The structures appear in SMILES notation.

One experiment concerns Plasmodium falciparum. In words: GSK_TCMDC: Inhibition of Plasmodium falciparum 3D7 in whole red blood cells, using parasite LDH activity as an index of growth. Test compounds present at 2uM. It counts as functional.
With `COc1ccc(-c2csc3ncnc(Cl)c23)cc1`, the Inhibition (in general, the percentage by which the read-out fell short of the control) is on record as 96%.
On the same count and under the same terms, next, `Cc1ccccc1Nc1nc(Nc2ccccc2)c2ccccc2n1.Cl`: 100%.
On the same count and under the same terms, next, `Cc1cc(N)cc2nc(-c3ccc(N)cc3)[nH]c12`: 96%; `CC(CNC(=O)C(c1cc2ccccc2o1)N1CCN(C(c2ccccc2)c2ccccc2)CC1)c1ccccc1` (stereo not given): 99%.
`CCOc1cc2ncnc(Nc3ccc(OCc4ccccc4F)c(Cl)c3)c2cc1OCC.Cl`: the Inhibition stood at 100%.
The same measure, in the same setting: next, `Br.CCCc1cccc(C)c1OCCCON1C(=N)N=C(N)NC1(C)C`: 95%; `CCOc1c(OC)ccc2c1CCN(CCN1CCC(CNC(=O)c3ccc(-c4ccc(C(F)(F)F)cc4)cc3)CC1)C2`: 100%; `COc1ccc(-c2nc(NCc3ccccc3)c3cc(OC)c(OC)cc3n2)cc1`: 100%.
On the same count and under the same terms, next, `CCN(CC)CCOc1ccc(C(O)(C#CC(O)(c2ccc(Br)cc2)c2ccc(OCCN(CC)CC)cc2)c2ccc(Br)cc2)cc1` (stereo not given): 99%.
On to `Cn1nc(-c2ccc(S(=O)(=O)N3CCC(CCN4CCC(c5c[nH]c6ccccc56)CC4)CC3)s2)cc1C(F)(F)F`, for which the Inhibition was found to be 94%.
The same measure, in the same setting: next, `O=C(Nc1ccc(N2CCCN(Cc3cccc(F)c3)CC2)cc1)c1cccs1.O=C(O)C(F)(F)F`: 96%.
On the same count and under the same terms, with `CCOc1ccc2c(c1)C(C)(c1ccc3c(c1)C(C)CC(C)(C)N3)CC(C)(C)N2` (stereo not given) the figure was 94%.
The same measure, in the same setting: next, `N#C/N=C(\NCCCCCCCCN/C(=N\C#N)NCCSCc1csc(N=C(N)N)n1)NCCCSc1csc(N=C(N)N)n1`: 91%; `CC(C)NCc1ccc(-c2cccc(-c3nc4cc(C(F)(F)F)ccc4[nH]3)c2)cc1.O=C(O)C(F)(F)F`: 100%.
The compound `COC(=O)c1ccc(CCC(C)NCC(O)c2cccc(Cl)c2)cc1.Cl` (stereo not given) yielded an Inhibition of 100%.
The same measure, in the same setting: with `CC1(C)N=C(N)N=C(N)N1OCc1ccc2ccccc2c1` the figure was 94%; with `CC(C)C1=CC(=NOS(=O)(=O)c2ccccc2)C=C(C(C)C)C1=O`, 92%; with `CN1CC[C@@H](Oc2cc(NC(=O)Nc3ccccc3Br)ccc2Cl)C1`, 100%.
Same read-out and setting: with `CCOc1ccc(C=CC(=O)Nc2ccc3nc(N4CCN(C)CC4)cc(C)c3c2)cc1OC` the figure was 100%.
The same measure, in the same setting: with `COc1cccc2c(NN=Cc3ccccc3F)ccnc12` the figure was 96%.
`CC1CN(Cc2cccc(F)c2)CCN1c1ccc(NC(=O)c2cccs2)cc1.O=C(O)C(F)(F)F` (stereo not given): the Inhibition is on record as 96%.
For `CNCc1cccc2nc(-c3csc(Cc4cc(Cl)ccc4OCC(C)C)n3)[nH]c12`, the Inhibition was 100%.
Still for that read-out and setting: with `O=c1cc(NCCCCNCc2cccc(C(F)(F)F)c2)[nH]c2ccccc12` the figure was 94%; with `Cc1c(S(=O)(=O)Nc2cccc(CCN3CCCCC3CCN3CCCC3)c2)sc2ccc(Cl)cc12` (stereo not given), 93%.
The compound `COc1ccc(Nc2ccnc3cc(-c4ccccn4)ccc23)cc1OC.Cl` came in with an Inhibition of 91%.
On the same count and under the same terms, next, `O=C(Nc1ccccc1O)c1ccc(S(=O)(=O)c2ccc(Cl)cc2)cc1`: 90%; `CC[C@H](C)CNC(=O)c1cncc(-c2ccc(CN3CCC(N4CCCC4)CC3)cc2)c1.O=C(O)C(F)(F)F`: 100%.
On to `CCc1ccc(NC(=O)C=NNC(=N)N)cc1.O=S(=O)(O)O`, for which the Inhibition is listed as 100%.
Same read-out and setting: next, `NC1CCN(c2cnn(Cc3cccc(NC(=O)Nc4ccc(-c5ccccc5)cc4)c3)c(=O)c2Cl)CC1.O=C(O)C(F)(F)F`: 89%.
On the same count and under the same terms, next, `Cn1nc(-c2cccc(CN[C@@H]3CCc4ccc(O)cc43)c2)c2cnc(NCCCN3CCCC3)nc21`: 100%; `O=C(Nc1cccc(-c2cccc(-c3nc4ccccc4[nH]3)c2)c1)Nc1ccc2c(c1)OCO2`: 100%; `O=C(O)C(F)(F)F.OCCN1CCN(Cc2ccc(-c3ccc(-c4nc5cc(F)ccc5[nH]4)cc3)cc2)CC1`: 100%.
The same measure, in the same setting: next, `CC(C)N(Cc1ccc(-c2ccc(C(F)(F)F)cc2)cc1)C(=O)Cn1c(SCc2cccc(F)c2F)cc(=O)c2cc(CN3CCCCC3)ccc21.Cl`: 100%.
The compound `CN(C)c1ccc(-c2ccc(C(=O)NC3CCN(Cc4ccccc4F)CC3)s2)cc1.O=C(O)C(F)(F)F` showed an Inhibition of 88%.
Still for that read-out and setting: next, `COc1ccc2[nH]ccc(=NN=Cc3ccccc3F)c2c1`: 100%.
Still for that read-out and setting: with `CCCOc1ccc(C(F)(F)F)cc1NC(=O)c1nc2nc(C)cc(C)n2n1` the figure was 90%.
Same read-out and setting: with `Nc1cc(-c2cc3c(OCc4ccccc4)cccc3[nH]2)ccn1` the figure was 85%.
The compound `COc1ccc2c(N/N=C/c3cccc([N+](=O)[O-])c3)ccnc2c1` returned an Inhibition of 100%.
On the same count and under the same terms, with `COc1ccc(Nc2nc(NC3CCCC3)cc(-c3ccc(OC)cc3)n2)cc1` the figure was 86%; with `O=C(O)C(F)(F)F.O=C1OC2(CCN(Cc3cccc(-c4ncc[nH]4)c3)CC2)CN1CCNCc1ccccc1`, 94%.

A further experiment deals with Plasmodium falciparum. In words: GSK_TCMDC: Inhibition of Plasmodium falciparum Dd2 in whole red blood cells, using parasite LDH activity as an index of growth. Test compounds present at 2uM. Format: functional.
Regarding `COc1ccc(-c2csc3ncnc(Cl)c23)cc1`, the Inhibition was 97%.
Still for that read-out and setting: with `Cc1ccccc1Nc1nc(Nc2ccccc2)c2ccccc2n1.Cl` the figure was 21%.
On the same count and under the same terms, with `Cc1cc(N)cc2nc(-c3ccc(N)cc3)[nH]c12` the figure was 75%; with `CC(CNC(=O)C(c1cc2ccccc2o1)N1CCN(C(c2ccccc2)c2ccccc2)CC1)c1ccccc1` (stereo not given), 89%.
On to `CCOc1cc2ncnc(Nc3ccc(OCc4ccccc4F)c(Cl)c3)c2cc1OCC.Cl`, for which the Inhibition came to 74%.
On the same count and under the same terms, next, `Br.CCCc1cccc(C)c1OCCCON1C(=N)N=C(N)NC1(C)C`: 96%.
On the same count and under the same terms, with `CCOc1c(OC)ccc2c1CCN(CCN1CCC(CNC(=O)c3ccc(-c4ccc(C(F)(F)F)cc4)cc3)CC1)C2` the figure was 21%; with `COc1ccc(-c2nc(NCc3ccccc3)c3cc(OC)c(OC)cc3n2)cc1`, 100%; with `CCN(CC)CCOc1ccc(C(O)(C#CC(O)(c2ccc(Br)cc2)c2ccc(OCCN(CC)CC)cc2)c2ccc(Br)cc2)cc1` (stereo not given), 99%.
Same read-out and setting: with `Cn1nc(-c2ccc(S(=O)(=O)N3CCC(CCN4CCC(c5c[nH]c6ccccc56)CC4)CC3)s2)cc1C(F)(F)F` the figure was 22%.
`O=C(Nc1ccc(N2CCCN(Cc3cccc(F)c3)CC2)cc1)c1cccs1.O=C(O)C(F)(F)F` displayed an Inhibition of 96%.
The same measure, in the same setting: next, `CCOc1ccc2c(c1)C(C)(c1ccc3c(c1)C(C)CC(C)(C)N3)CC(C)(C)N2` (stereo not given): 3%; `N#C/N=C(\NCCCCCCCCN/C(=N\C#N)NCCSCc1csc(N=C(N)N)n1)NCCCSc1csc(N=C(N)N)n1`: 24%; `CC(C)NCc1ccc(-c2cccc(-c3nc4cc(C(F)(F)F)ccc4[nH]3)c2)cc1.O=C(O)C(F)(F)F`: 100%.
The same measure, in the same setting: next, `COC(=O)c1ccc(CCC(C)NCC(O)c2cccc(Cl)c2)cc1.Cl` (stereo not given): 94%.
Same read-out and setting: with `CC1(C)N=C(N)N=C(N)N1OCc1ccc2ccccc2c1` the figure was 97%; with `CC(C)C1=CC(=NOS(=O)(=O)c2ccccc2)C=C(C(C)C)C1=O`, 74%.
`CN1CC[C@@H](Oc2cc(NC(=O)Nc3ccccc3Br)ccc2Cl)C1` displayed an Inhibition of 6%.
On the same count and under the same terms, with `CCOc1ccc(C=CC(=O)Nc2ccc3nc(N4CCN(C)CC4)cc(C)c3c2)cc1OC` the figure was 70%; with `COc1cccc2c(NN=Cc3ccccc3F)ccnc12`, 37%.
Still for that read-out and setting: with `CC1CN(Cc2cccc(F)c2)CCN1c1ccc(NC(=O)c2cccs2)cc1.O=C(O)C(F)(F)F` (stereo not given) the figure was 96%; with `CNCc1cccc2nc(-c3csc(Cc4cc(Cl)ccc4OCC(C)C)n3)[nH]c12`, 33%; with `O=c1cc(NCCCCNCc2cccc(C(F)(F)F)c2)[nH]c2ccccc12`, 34%.
Same read-out and setting: with `Cc1c(S(=O)(=O)Nc2cccc(CCN3CCCCC3CCN3CCCC3)c2)sc2ccc(Cl)cc12` (stereo not given) the figure was 10%.
As for `COc1ccc(Nc2ccnc3cc(-c4ccccn4)ccc23)cc1OC.Cl`, the Inhibition is recorded as 26%.
`O=C(Nc1ccccc1O)c1ccc(S(=O)(=O)c2ccc(Cl)cc2)cc1`: the Inhibition is reported as 85%.
Still for that read-out and setting: with `CC[C@H](C)CNC(=O)c1cncc(-c2ccc(CN3CCC(N4CCCC4)CC3)cc2)c1.O=C(O)C(F)(F)F` the figure was 100%.
On the same count and under the same terms, with `CCc1ccc(NC(=O)C=NNC(=N)N)cc1.O=S(=O)(O)O` the figure was 3%; with `NC1CCN(c2cnn(Cc3cccc(NC(=O)Nc4ccc(-c5ccccc5)cc4)c3)c(=O)c2Cl)CC1.O=C(O)C(F)(F)F`, 11%.
On the same count and under the same terms, with `Cn1nc(-c2cccc(CN[C@@H]3CCc4ccc(O)cc43)c2)c2cnc(NCCCN3CCCC3)nc21` the figure was 0%; with `O=C(Nc1cccc(-c2cccc(-c3nc4ccccc4[nH]3)c2)c1)Nc1ccc2c(c1)OCO2`, 57%; with `O=C(O)C(F)(F)F.OCCN1CCN(Cc2ccc(-c3ccc(-c4nc5cc(F)ccc5[nH]4)cc3)cc2)CC1`, 99%.
Compound `CC(C)N(Cc1ccc(-c2ccc(C(F)(F)F)cc2)cc1)C(=O)Cn1c(SCc2cccc(F)c2F)cc(=O)c2cc(CN3CCCCC3)ccc21.Cl` yielded an Inhibition of 59%.
Compound `CN(C)c1ccc(-c2ccc(C(=O)NC3CCN(Cc4ccccc4F)CC3)s2)cc1.O=C(O)C(F)(F)F` had an Inhibition of 19%.
Same read-out and setting: next, `COc1ccc2[nH]ccc(=NN=Cc3ccccc3F)c2c1`: 98%.
The same measure, in the same setting: next, `CCCOc1ccc(C(F)(F)F)cc1NC(=O)c1nc2nc(C)cc(C)n2n1`: 88%; `Nc1cc(-c2cc3c(OCc4ccccc4)cccc3[nH]2)ccn1`: 15%.
Still for that read-out and setting: next, `COc1ccc2c(N/N=C/c3cccc([N+](=O)[O-])c3)ccnc2c1`: 99%.
As to `COc1ccc(Nc2nc(NC3CCCC3)cc(-c3ccc(OC)cc3)n2)cc1`, the Inhibition came to 15%.
`O=C(O)C(F)(F)F.O=C1OC2(CCN(Cc3cccc(-c4ncc[nH]4)c3)CC2)CN1CCNCc1ccccc1` yielded an Inhibition of 0%.
